In all, about 200,000 compounds went through this assay and about 4,500 (2.2%) were called active. About 12% were inconclusive and are not listed. The call rests on the fitted dose curve; in most records, active means well fitted inhibition curve with a large enough effect; inconclusive means small, poorly fitted or top-dose-only effect, or effect the other way; inactive means flat fitted curve, though single readings scatter. This excerpt belongs to a sample that is enriched for actives.
Potency means the concentration at half of the fitted maximal effect.

The experiment deals with Cruzipain (Trypanosoma cruzi) (UniProt P25779). The experiment in a line: qHTS Assay for Promiscuous and Specific Inhibitors of Cruzain (without detergent). Further: nearly all actives have a fitted effect of over 40% in size.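 On max response, negative = inhibition: plate controls were enzyme without inhibitor for no effect and buffer without enzyme for full effect.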 The note with it: purified cruzain, Z-FR-AMC fluorescence, no detergent. A digest of the protocol: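 Detergent-free condition (0.00005% Triton X-100) in acetate buffer pH 5.5 with DTT. 1.5 nM enzyme and compound were pre-mixed 15 min, then 2 uM Z-FR-AMC substrate added; reaction progress from fluorescence change between first and third reads (60 s).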
Sequence of Cruzipain (Trypanosoma cruzi) (P25779 123-467 limits assumed): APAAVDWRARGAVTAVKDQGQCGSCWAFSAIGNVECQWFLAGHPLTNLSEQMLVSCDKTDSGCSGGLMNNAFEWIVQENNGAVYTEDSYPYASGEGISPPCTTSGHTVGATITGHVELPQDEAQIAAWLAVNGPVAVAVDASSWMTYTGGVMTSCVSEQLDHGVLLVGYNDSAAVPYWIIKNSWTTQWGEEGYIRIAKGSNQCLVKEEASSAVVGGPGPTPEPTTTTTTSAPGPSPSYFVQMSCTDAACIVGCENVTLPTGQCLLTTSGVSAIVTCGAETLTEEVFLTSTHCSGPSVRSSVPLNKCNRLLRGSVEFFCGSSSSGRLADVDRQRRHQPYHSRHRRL
Take `Cc1ccc(NC(=O)CSc2nc3c(c(=O)[nH]2)CN(Cc2ccc4c(c2)OCO4)CC3)cc1C`: the max response, negative = inhibition was -8.7% (inactive).

Consider `Cc1nn(-c2ccc(N3CCCCC3)nn2)c(C)c1CCC(=O)NCc1ccccc1F`, for which the max response, negative = inhibition was -5.41% (inactive).

Take `O=C(/C=C/c1ccccc1)Nc1nnc(SCC(=O)c2ccc3ccccc3c2)s1`: the Potency was 6.31 µM (active).

Take `Cc1[nH]c2ccccc2c1C(c1ccccc1)c1cccs1` (stereo not drawn): the max response, negative = inhibition was 3.04% (inactive).

For the compound `CN(C)c1ccc(-n2cccc2/C=C2/SC(=Nc3ccc(F)cc3)NC2=O)cc1`, the Potency was 10 µM (active).

For `COc1cc(NC(=O)Nc2ccc(C)cc2)cc([N+](=O)[O-])c1`, the max response, negative = inhibition was -24.4% (inactive).

Consider `CCOC(=O)c1cc2sccc2n1Cc1ccc(C#N)cc1`, for which the max response, negative = inhibition is -11.1% (inactive).

On to `CC(C)NC(=O)CSc1nnc(COc2ccccc2Cl)o1`, for which the max response, negative = inhibition was -5.33% (inactive).

Consider `Cc1ccc2oc3c(c(=O)c2c1)C(c1ccc(O)cc1)N(Cc1ccc2c(c1)OCO2)C3=O` (stereo not drawn), for which the max response, negative = inhibition is 3.18% (inactive).

Regarding `CCc1nn(CCCC(=O)NCc2ccccc2OC)c(=O)c2cc3occc3n12`, the max response, negative = inhibition is -6.49% (inactive).

For the compound `Cc1cccc(N2CCN(C(=O)Cn3ncc4c5ccccc5n(C)c4c3=O)CC2C)c1` (stereo not drawn), the max response, negative = inhibition was 2.09% (inactive).

Turning to `O=C(c1ccc(CN2CCOCC2)cc1)N1CCN(c2ccccc2F)CC1`, the max response, negative = inhibition is -4.12% (inactive).

Take `O=C(ON=C1CCN(S(=O)(=O)c2ccccc2)CC1)c1ccc(Cl)cc1`: the max response, negative = inhibition was 20.4% (inactive).

`CCOc1cccc(CNC(=O)c2ccc(N3CCCC3)c(NC(=O)Nc3ccccc3CC)c2)c1`: the max response, negative = inhibition was -7.71% (inactive).

`Cc1ccc(CNC(=O)c2c(O)nc3c(C)cccn3c2=O)cc1`: the max response, negative = inhibition was -9.77% (inactive).

Turning to `CCn1c(C)c(C)c2cc(C(=O)N3CCN(c4cccc(C)c4C)CC3)ccc21`, the max response, negative = inhibition was -25.1% (inactive).

Consider `CCCN(CCC)CCNC(=O)Cn1cnc2sc(C)c(S(=O)(=O)N3CCC(C)CC3)c2c1=O`, for which the max response, negative = inhibition is -2.05% (inactive).

With `CC(C)c1ccc(Nc2nnc(SCC(=O)c3nnc(-c4ccccc4)o3)s2)cc1`, the Potency is 12.6 µM (active).

As to `CCN(CC)S(=O)(=O)c1ccc2c(c1)c(=O)c(C(=O)N1CCN(c3cccc(Cl)c3)CC1)cn2C`, the max response, negative = inhibition is 15.1% (inactive).

As for `O=C(CCn1c(=S)[nH]c2ccccc2c1=O)NCCCN1CCCC1=O`, the max response, negative = inhibition was 7.76% (inactive).

On to `CC(Sc1nc2ccccc2c(=O)n1Cc1ccco1)C(=O)c1ccccc1` (stereo not drawn), for which the max response, negative = inhibition is -8.72% (inactive).

Take `Cc1ccc(C(=O)c2c(NC(=O)c3ccccc3)sc(C)c2C)cc1`: the max response, negative = inhibition was -26.9% (inactive).

As to `COc1ccc(C(CC(=O)O)NC(=O)Cc2ccccc2)cc1` (stereo not drawn), the max response, negative = inhibition is 10.2% (inactive).

Turning to `O=C(COC(=O)/C(=C/c1cccs1)c1cccs1)NCc1ccccc1Cl`, the max response, negative = inhibition was 3.79% (inactive).

`c1ccc2cc3c(NCCN4CCOCC4)ccnc3cc2c1`: the Potency is 25.1 µM (active).

Take `Cc1cccc(NC(=O)/C(=C\c2ccco2)NC(=O)c2ccccc2)c1`: the max response, negative = inhibition was 4.33% (inactive).

Consider `COc1ccc(-c2cccc(NS(=O)(=O)c3cc(C)c(OC)c(C)c3C)c2)nn1`, for which the max response, negative = inhibition was -5.81% (inactive).

Consider `CC(=O)c1c(C)[nH]c(C(=O)OCC(=O)Nc2sc3c(c2C#N)CCCC3)c1C`, for which the max response, negative = inhibition was 11.6% (inactive).

As to `c1cnc(Nc2nc(-c3ccc4ccccc4c3)cs2)nc1`, the Potency is 3.98 µM (active).

Consider `Cc1ccc(C(=O)Nc2c(C(=O)NC(C)(C)C)oc3ccccc23)cc1`, for which the max response, negative = inhibition is 11.2% (inactive).

On to `CCn1c(=N)c(S(=O)(=O)c2ccc(F)cc2)cc2c(=O)n3ccccc3nc21`, for which the Potency was 20 µM (active).

`CCc1ccc(S(=O)(=O)c2nnn3c2nc(NCc2ccccc2OC)c2cc(Cl)ccc23)cc1`: the max response, negative = inhibition was -14.3% (inactive).

With `Cc1nc(SCCOc2ccc(Cl)cc2)[nH]c(=O)c1Cc1ccccc1`, the max response, negative = inhibition is -8.31% (inactive).

As for `COc1ccc(Br)cc1C1CC(=O)Nc2c1c(C)nn2-c1nc(C)cc(C)n1` (stereo not drawn), the max response, negative = inhibition is 3.34% (inactive).

Consider `COc1ccc(NC(=O)CN2C(=O)COc3ccc(S(=O)(=O)N4CCOCC4)cc32)cc1`, for which the max response, negative = inhibition is 4.14% (inactive).

In the case of `COc1cc(CNCCSc2nnnn2C)ccc1OCc1ccc(Cl)cc1Cl`, the max response, negative = inhibition was 8.01% (inactive).

As for `O=C(CN1CCN(c2ccc(Cl)cc2)CC1)N1CCCC1`, the max response, negative = inhibition was -5.28% (inactive).

With `O=C(Cn1c(=O)n(Cc2ccccc2)c(=O)c2sc3ccccc3c21)Nc1ccccc1F`, the max response, negative = inhibition was 9.77% (inactive).

As for `CC(C)(C)c1ccc(OCC(=O)N2CCC(c3nc4ccccc4s3)CC2)cc1`, the max response, negative = inhibition is -14.4% (inactive).

With `Clc1ccccc1CSc1nncn2c1cc1occc12`, the max response, negative = inhibition was -9.48% (inactive).

For `Cc1cccc(N(C)C(=O)CS(=O)(=O)c2cccc3nsnc23)c1`, the max response, negative = inhibition is -1.79% (inactive).

In the case of `COc1ccc2oc(-c3ccc(C)c(NC(=O)c4sc5ccccc5c4Cl)c3)nc2c1`, the max response, negative = inhibition was -7.77% (inactive).

In the case of `COc1ccc(C)cc1Nc1nc(-c2c(C)[nH]c3ccccc23)cs1`, the Potency is 25.1 µM (active).

As for `Cc1cc(C)cc(NC(=O)CCCc2nc(-c3ccccc3Cl)no2)c1`, the max response, negative = inhibition is -8.67% (inactive).

For `c1ccc(-c2csc(N3CCc4ccccc4C3)n2)cc1`, the Potency is 25.1 µM (active).

For `N#Cc1nc(N)nc(N(c2ccccc2)c2ccccc2)n1`, the Potency was 1.58 µM (active).

For `Cc1ccc(Nc2nnc(SCC(=O)c3cc4ccccc4o3)s2)cc1C`, the Potency was 15.8 µM (active).

With `CC(=O)c1ccc2c(ccc3ccccc32)c1`, the max response, negative = inhibition was 6.49% (inactive).

`O=C(Nc1ccc(F)cc1F)c1ccc2c(=O)n3c(nc2c1)CCCCC3`: the max response, negative = inhibition was -3.34% (inactive).

For the compound `COc1ccc(C2CC(c3cccs3)=NN2C(=O)COC(=O)c2cc3ccccc3cc2O)cc1OC` (stereo not drawn), the Potency was 12.6 µM (active).

As for `Cc1ccc(C)c(N2CCN(C(c3ccccc3)c3nnc(-c4ccccc4)o3)CC2)c1` (stereo not drawn), the max response, negative = inhibition is -12.6% (inactive).

`CCOC(=O)c1c(-c2cccc(C)c2)csc1NC(=O)c1c(-c2ccccc2)noc1C`: the Potency was 7.94 µM (active).

As to `Cc1cccc(NC(=O)c2sc(-c3ccccc3)nc2-c2ccc([N+](=O)[O-])cc2)c1`, the Potency was 20 µM (active).

Take `O=C1Nc2ccccc2C12Nc1ccccc1S2` (stereo not drawn): the Potency was 25.1 µM (active).

In the case of `CCC(=O)N1CCc2cc(S(=O)(=O)NC(CC(C)C)C(=O)NCCc3cccc(C)c3)ccc21` (stereo not drawn), the max response, negative = inhibition is -3.67% (inactive).

As for `COc1cccc(NC(=O)CSc2cc(=O)n(C)c3ccc(Cl)cc23)c1`, the max response, negative = inhibition was -14.5% (inactive).

On to `CCc1ccccc1NC(=O)CSc1nc(C)c(C(=O)Nc2ccccc2)c(-c2ccc(Cl)cc2)c1C#N`, for which the max response, negative = inhibition is 4.27% (inactive).

For the compound `CCC(=O)N1c2ccccc2CC1C(=O)N1CCN(c2ccccc2)CC1` (stereo not drawn), the max response, negative = inhibition was 7.34% (inactive).

Take `Cc1cccc(NC(=O)c2nnn(CC(=O)Nc3ccc(C(C)C)cc3)c2N)c1C`: the Potency is 20 µM (active).

Turning to `Cc1nn(C)cc1C(=O)NNC(=S)Nc1ccc(Cl)cc1`, the max response, negative = inhibition was -0.36% (inactive).

As for `CCOC(=O)c1c(NC(=S)NC(=O)c2ccco2)sc2c1CCCC2`, the Potency is 12.6 µM (active).

For the compound `COc1ccc(C2=NN(C(=O)c3cccnc3)C(c3ccccc3)C2)cc1` (stereo not drawn), the max response, negative = inhibition was 7.92% (inactive).

In the case of `COc1ccc(C2C(=O)N(C3CCCCCC3)CC(=O)N2CCc2ccc(Cl)cc2)cc1OC` (stereo not drawn), the max response, negative = inhibition is 10.9% (inactive).

`CCOC(=O)c1cc2c(=O)n3ccccc3nc2n(Cc2ccco2)c1=NC(=O)c1ccc(F)cc1`: the max response, negative = inhibition was -18.9% (inactive).

Turning to `CCOc1cccc(NC(=O)c2ccc(F)c(S(=O)(=O)N(CC)c3cccc(C)c3)c2)c1`, the max response, negative = inhibition was -18% (inactive).

In the case of `CN(C)c1ccc(-n2cccc2/C=N/n2cnnc2)cc1`, the max response, negative = inhibition is -10.4% (inactive).

Consider `Cc1cc(C)c(NC(=O)CS(=O)CC(=O)Nc2cccnc2)c(C)c1` (stereo not drawn), for which the max response, negative = inhibition is -6.14% (inactive).

On to `CCCN1C(=O)C(O)(CC(=O)c2ccc(CC)cc2)c2cc(Br)ccc21` (stereo not drawn), for which the max response, negative = inhibition is 2.6% (inactive).

Turning to `COc1ccc(-c2c(C)nn3c(N4CCC(C(=O)NCCC(C)C)CC4)cc(C)nc23)cc1OC`, the max response, negative = inhibition is 4.69% (inactive).

Turning to `COc1ccc(-c2nnc(SC(C)C#N)o2)cc1` (stereo not drawn), the max response, negative = inhibition is 2.59% (inactive).

`Cc1ccc(C(=O)CC2(O)C(=O)N(CCc3ccccc3)c3ccc(Br)cc32)cc1` (stereo not drawn): the max response, negative = inhibition was 7.97% (inactive).

With `Cc1ccc(-n2c(SCC(=O)Nc3cccc(F)c3)nc3c(oc4ccccc43)c2=O)cc1C`, the Potency is 12.6 µM (active).

For the compound `O=C(NCc1ccccc1Cl)c1cccn1-c1nnc(N2CCCCC2)s1`, the max response, negative = inhibition is -7.04% (inactive).

With `COc1cc(NS(=O)(=O)c2ccc3c(c2)OCC(C(=O)N2CCCC2)O3)cc(OC)c1` (stereo not drawn), the max response, negative = inhibition was 1.72% (inactive).

Take `CCCCN(C)CCCNC(=O)CN1N=C(c2ccc(OC)cc2)CCC1=O`: the max response, negative = inhibition is 2.7% (inactive).

As for `CC(C)OCCCNc1ncnc2c1[nH]c1ccc(F)cc12`, the max response, negative = inhibition was -22.4% (inactive).

Take `Cc1cc(C)nc(N(C#N)CC(=O)Nc2ccccc2)n1`: the max response, negative = inhibition is 5.89% (inactive).

For the compound `O=C(NC1CCc2ccccc21)C12CN(Cc3ccccc3)CC1C(c1cccc([N+](=O)[O-])c1)=NO2` (stereo not drawn), the Potency is 12.6 µM (active).

On to `O=c1c(O)c(Br)ccc2c(Br)c(O)c(O)c(O)c12`, for which the max response, negative = inhibition is -27.1% (inactive).

Take `CCOc1cccc2sc(N3CCN(C(=O)C4CC4)CC3)nc12`: the max response, negative = inhibition was 4.68% (inactive).

On to `CCC(=O)N1CCc2cc(Br)cc(S(=O)(=O)Nc3ccc(C)cc3C)c21`, for which the max response, negative = inhibition is -1.34% (inactive).

In the case of `CCOc1ccccc1Nc1nnc(SCc2ccc(C(=O)OC)o2)s1`, the max response, negative = inhibition is 2.33% (inactive).

For `Cc1ccc(-c2nc3ccccc3[nH]2)cc1NC(=O)c1sc2ccccc2c1Cl`, the Potency was 7.94 µM (active).

In the case of `Cc1ccc(OCC(=O)N/N=C\c2ccco2)c(C)c1`, the max response, negative = inhibition was 4.92% (inactive).

Take `COc1ccccc1N1CCN(c2ncnc3onc(-c4cccc(Cl)c4)c23)CC1`: the max response, negative = inhibition was 9.06% (inactive).

As for `Cn1c(=O)cc(OCC(=O)N2CCN(c3ccccc3)CC2)c2ccccc21`, the max response, negative = inhibition is 3.14% (inactive).

As for `CCc1ccc(NC(=O)CN2C(=O)C(c3ccccc3)=NC23CCCCCC3)cc1`, the max response, negative = inhibition is -25.9% (inactive).

On to `O=c1cc(CN2CCN(S(=O)(=O)/C=C/c3ccccc3)CC2)c2ccc(O)cc2o1`, for which the max response, negative = inhibition was -11.9% (inactive).

The values are drawn from PubChem BioAssay AID1476 (National Center for Advancing Translational Sciences (NCATS), 2009).
